Consider 21 compounds from PubChem BioAssay (NCI).

This is part of a sample that, as a whole, favours compounds with a hit. Of some 79,000 tested, about 15% had one in any assay. Values without a mark were called inactive. Activity calls are given as the source filed them. Rule as the data show it: active = growth inhibition above about 70%; inactive = the rest.

Experiment [1] is described as follows: NCI Yeast Anticancer Drug Screen. Data for the rad50 strain (AID 155).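 Also: 0% = growth of vehicle-only cultures of the same strain.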 Particulars: S. cerevisiae rad50 strain growth inhibition; at 50.0 µM; active compounds read high. The gist of the method: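 Yeast carrying a defined DNA repair defect were exposed to test compounds, and growth was compared with vehicle-treated controls to give percent inhibition.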
Experiment [2] is described as follows: NCI Yeast Anticancer Drug Screen. Data for the mec2-1 strain (AID 157). Particulars: S. cerevisiae mec2-1 strain, at 50.0 µM, active compounds read high. The gist of the method:
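Cells of the genetically defined mec2-1 yeast strain are incubated with test compound. Inhibition of growth is calculated against vehicle-treated controls.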

Experiment [3] in a line: NCI Yeast Anticancer Drug Screen. Data for the sgs1 mgt1 strain (AID 161).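 Also: 0% = growth of cultures given vehicle only.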 Particulars: S. cerevisiae sgs1 mgt1 strain, at 50.0 µM, active compounds read high. The gist of the method: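 Test agents were incubated with a DNA-repair-mutant yeast strain. Growth was then read and compared against vehicle-treated controls.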
Experiment [4] in a line: NCI Yeast Anticancer Drug Screen. Data for the cln2 rad14 strain (AID 165).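 Also: 0% = growth equal to vehicle treated cultures.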 Particulars: S. cerevisiae cln2 rad14 strain, at 50.0 µM, active compounds read high. The gist of the method: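 The screen exposed genetically defined yeast (cln2 rad14) to test compounds and scored growth inhibition relative to vehicle-treated controls.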
Experiment [5] in a line: NCI Yeast Anticancer Drug Screen. Data for the bub3 strain (AID 167). Particulars: S. cerevisiae bub3 mutant strain, at 50.0 µM, active compounds read high. The procedure, abridged: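 Compounds were applied to a genetically altered yeast strain carrying a cell-cycle control defect. Growth inhibition was scored against vehicle-treated controls.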
A short description of experiment [6]: NCI Yeast Anticancer Drug Screen. Data for the mlh1 rad18 strain (AID 175). Particulars: S. cerevisiae mlh1 rad18 strain growth inhibition; at 50.0 µM; active compounds read high. The procedure, abridged:
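Compound-treated yeast growth, normalised to vehicle controls. Strain bears defined DNA repair mutations.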

As for `CNC(=O)c1ccccc1O`, the growth inhibition was 21.2% in experiment [1]; 8.55% in experiment [2]; 5.65% in experiment [3]; 11.3% in experiment [4]; 5.15% in experiment [5]; 2.35% in experiment [6].

With `CC(=O)OCC(CBr)(CBr)COC(C)=O`, the growth inhibition in experiment [1] is 8.85%; in experiment [2], -41.4%; in experiment [3], -6.05%; in experiment [4], -102%; in experiment [5] it was -20.8%; in experiment [6], 23.1%.

In the case of `CC(O)CNc1ncnc2c1cnn2C` (stereo unspecified), the growth inhibition was -4.1% in experiment [1]; -24.9% in experiment [2]; -10.2% in experiment [3]; 8.8% in experiment [4]; -4.3% in experiment [5]; 12.8% in experiment [6].

Take `Clc1ccc2cn[nH]c2c1`: the growth inhibition in experiment [1] was -50.4%; in experiment [2] it was -28.1%; in experiment [3], -23.2%; in experiment [4], 3.3%; in experiment [5], -18.9%; in experiment [6], -9.3%.

As to `CC(C)N(C(=O)C12C3C4C5(C(=O)O)C(C1C35I)C42C(=O)O)C(C)C` (stereo unspecified), the growth inhibition in experiment [1] was -5.25%; in experiment [2], 11.1%; in experiment [3], -13.3%; in experiment [4], 13.7%; in experiment [5] it was -10.4%; in experiment [6], -4.1%.

Take `COc1cccc(C(Nc2nncs2)Nc2nncs2)c1`: the growth inhibition in experiment [1] was 3.1%; in experiment [2], -9.2%; in experiment [3], -8.45%; in experiment [4], 13.9%; in experiment [5], -20.3%; in experiment [6], 16.1%.

Consider `O=C(Cl)c1ccc(Cc2ccc([N+](=O)[O-])cc2)cc1`, for which the growth inhibition was 14.8% in experiment [1]; 8.4% in experiment [2]; 11.4% in experiment [3]; -21.9% in experiment [4]; -17.1% in experiment [5]; 12.4% in experiment [6].

On to `O=C1Cc2nc(CO)c(CO)c(CO)c2CO1`, for which the growth inhibition is -43% in experiment [1]; -34.6% in experiment [2]; -72.7% in experiment [3]; -2.85% in experiment [4]; -37% in experiment [5]; -47% in experiment [6].

As to `Cc1ccc(NC(=O)c2ccco2)c(C)c1`, the growth inhibition is -2.3% in experiment [1]; -2.55% in experiment [2]; 5.05% in experiment [3]; 2.65% in experiment [4]; 8.4% in experiment [5]; -3.1% in experiment [6].

For the compound `CNC(CC(=O)O)C(=O)O` (stereo unspecified), the growth inhibition is -0.4% in experiment [1]; -3.95% in experiment [2]; -14.6% in experiment [3]; -15.1% in experiment [4]; 2.5% in experiment [5]; -3.05% in experiment [6].

On to `CN=C(c1ccccc1)N(O)c1ccccc1`, for which the growth inhibition in experiment [1] is -16.1%; in experiment [2] it was -1.15%; in experiment [3] it was -8.15%; in experiment [4], -10.1%; in experiment [5] it was -1.65%; in experiment [6], 6.2%.

Take `CC(C)/C(Cl)=N/OC(=O)Nc1ccc(Cl)c(Cl)c1`: the growth inhibition in experiment [1] was 85.5% (active); in experiment [2], 90.8% (active); in experiment [3], 92.3% (active); in experiment [4] it was 84.8% (active); in experiment [5] it was 88.9% (active); in experiment [6], 82.8% (active).

With `O=c1[nH]c(=O)n(C2CC(O)C(CO)O2)cc1OC/C=C/Cc1ccccc1` (stereo unspecified), the growth inhibition in experiment [1] was -22.1%; in experiment [2] it was -12.8%; in experiment [3], 0.95%; in experiment [4] it was 7.75%; in experiment [5], -10.4%; in experiment [6], -20.7%.

As for `CCCCCCCC1CCCC1=O` (stereo unspecified), the growth inhibition in experiment [1] was -32.1%; in experiment [2], -53.6%; in experiment [3], -37.8%; in experiment [4] it was 5.7%; in experiment [5], -31.8%; in experiment [6], -0.8%.

Consider `CC(=O)NCCc1nc(-c2nc(C(=O)NCCC(C)C)cs2)cs1`, for which the growth inhibition in experiment [1] was 14.1%; in experiment [2], 16.6%; in experiment [3] it was -2%; in experiment [4], -23.4%; in experiment [5], 6.8%; in experiment [6], 5.9%.

Turning to `CC(=O)Nc1cc(C)c(C(=O)O)c(C)c1`, the growth inhibition is -26.5% in experiment [1]; -19.4% in experiment [2]; -9.35% in experiment [3]; -18.1% in experiment [4]; -24.9% in experiment [5]; -21.4% in experiment [6].

As for `CCOC(=O)C(C(C)=O)C(CC(=O)OC)NC(=O)OCc1ccccc1` (stereo unspecified), the growth inhibition in experiment [1] is -24.5%; in experiment [2], -21.9%; in experiment [3] it was -60.6%; in experiment [4] it was -57.2%; in experiment [5], -32.2%; in experiment [6], -35.5%.

In the case of `CC1CCC2C(C(=O)O[C@H]3C4C=CO[C@@H](OC5OC(CO)C(O)C(O)C5O)C4[C@@]4(CO)O[C@@H]34)=CO[C@@H](OC3OC(CO)C(O)C(O)C3O)C12` (stereo partly specified), the growth inhibition in experiment [1] was -12.3%; in experiment [2] it was -32.5%; in experiment [3] it was -18.6%; in experiment [4], 4.2%; in experiment [5] it was -12.8%; in experiment [6], -11.4%.

Regarding `COc1cc2c(cc1OC)[C@H]1Cc3cc(OC)c(OC)cc3[C@@H](C2)N1C(C)=O`, the growth inhibition was -2.1% in experiment [1]; -11.2% in experiment [2]; -16.6% in experiment [3]; 22.6% in experiment [4]; 20.9% in experiment [5]; -3.6% in experiment [6].

As for `CC(C)(C)c1ccn[nH]1.CC(C)(C)c1ccn[nH]1.[Cl-].[Cl-].[O]=[V][O-]`, the growth inhibition in experiment [1] is 0.9%; in experiment [2], -12.4%; in experiment [3] it was 9.65%; in experiment [4] it was -29.2%; in experiment [5], -21.8%; in experiment [6], -12.8%.

For `O=C1OC(c2cccc(Cl)c2)=N/C1=C\c1ccc(Cl)cc1`, the growth inhibition is 20.4% in experiment [1]; 16.6% in experiment [2]; 16.6% in experiment [3]; 11.2% in experiment [4]; 7.5% in experiment [5]; 0.6% in experiment [6].
